Results taken from PubChem BioAssay AID1981 (Southern Research Specialized Biocontainment Screening …, 2009).
Among all 2,200 compounds or so, about 480 (22%) were called active. No rule for the calls is given here. These entries were drawn from the full list. Entries that show only a call come without a potency. Potency and affinity values are given separately.

Assay: S. Typhimurium GFP fluorescence modified counterscreen for PhoP regulon inhibitor project dose response (AID 1981)
Conditions: 4 h; series mostly up to 150 µM

| Structure (SMILES) | outcome |
| --- | --- |
| Cc1ccc(-c2[nH]c(-c3ccc(Cl)cc3)nc2SCC(=O)NCC2CCCO2)cc1 (centres undefined) | inactive |
| S=C(NN=C1C2CC3CC(C2)CC1C3)Nc1ccccc1 | inactive |
| Cc1ccc(C(C(=O)NCc2ccco2)N(CCc2ccccc2)C(=O)Cn2nnc3ccccc32)o1 (centres undefined) | inactive |
| O=C(Nc1cccc(-c2cn3cccnc3n2)c1)c1ccco1 | inactive |
| Cn1c(NCc2ccccc2O)nc2ccccc21 | inactive |
| N/C(=N\OC(=O)c1ccc(F)cc1)c1nonc1N | inactive |
| CNC(=O)c1ccc(-c2ccc(F)cc2)s1 | inactive |
| COc1cc(/C=C2/SC(=S)N(CC(=O)Nc3cccnc3)C2=O)cc(OC)c1OC | inactive |
| CCCCCCC(=O)N(O)C1CC(=O)N(c2ccc(C)cc2)C1=O (centres undefined) | inactive |
| C=CCNC(=S)NNC(=O)c1cccn(Cc2ccc(Cl)cc2)c1=O | inactive |
| Nc1cc(Br)c(N)c(Br)c1 | inactive |
| CC(=O)NC1C(c2nc3ccccc3s2)=C(c2ccccc2)C(=O)N1c1ccc(C)cc1 (centres undefined) | inactive |
| CC1Cc2ccccc2N1C(=O)COC(=O)c1ccc(S(=O)(=O)N(C)C)cc1 (centres undefined) | inactive |
| COC(=O)Cc1c(O)ccn(Cc2ccc(F)cc2)c1=O | inactive |
| CCc1c(C)c2cc(Cl)c(O)c(CN(C)C)c2oc1=O | inactive |
| CC1=CC(C)(C)n2c(O)c(C3=NC(=S)NC3=O)c3cc(OC(=O)c4cccc5ccccc45)cc1c32 | inactive |
| Cn1c(=N)n(CC(=O)c2ccc(Br)s2)c2ccccc21 | inactive |
| N=c1n(CC(=O)c2ccc([N+](=O)[O-])cc2)c2ccccc2n1Cc1ccccc1 | inactive |
| COc1cc(S(=O)(=O)N2CCCCC2)ccc1NC=O | inactive |
| NC1=Nc2ccccc2Oc2ccccc21 | inactive |
| NC1=NC(=Nc2cccc(Cl)c2)c2ccccc21 | inactive |
| c1ccc2c(C3=NNC(=NC4CCCCC4)SC3)c[nH]c2c1 | inactive |
| CN(C)S(=O)(=O)Nc1ccc(C(=O)O)cc1 | inactive |

| Structure (SMILES) | outcome |
| --- | --- |
| COc1cccc(OCC(O)CN2CCN(c3ccccn3)CC2)c1 (centres undefined) | inactive |
| Cn1c(SCC(=O)NC(=O)c2cccc([N+](=O)[O-])c2)nnc1-c1ccc(F)cc1 | inactive |
| O=C(Cn1cc[n+](CC(=O)c2ccccc2)c1)c1ccccc1 | inactive |
| C/C(=N/Nc1nc(-c2ccccc2)cc(-c2ccc(F)cc2)n1)c1cccc(N)c1 | inactive |
| c1ccc(-c2nnc(SCCC3OCCCO3)o2)cc1 | inactive |
| CC1(C)CC2CC(C)(CN2C(=O)COC(=O)c2n[nH]c(=O)c3ccccc23)C1 (centres undefined) | inactive |
| Fc1ccccc1COc1ccc(Br)cc1CNCc1ccncc1 | inactive |
| c1ccc(COc2ccccc2CNCc2cccnc2)cc1 | inactive |
| O=[N+]([O-])c1ccccc1CNc1ccc(F)c(Cl)c1 | inactive |
| O=c1cc(CSc2nc(NCc3ccccc3)c3ccccc3n2)nc2ccc(Cl)cn12 | inactive |
| N#CCCN(C(=O)CN1C(=O)NC2(CCCC2)C1=O)c1ccccc1F | inactive |
| O=C(CCNS(=O)(=O)c1cccc2nsnc12)Nc1ccc2c(c1)OCCO2 | inactive |
| Cc1nc2c(=O)n(C)c(=O)n(C)c2nc1Cl | inactive |
| Cc1cc(C)nc(/N=C(\N)Nc2ccc(SC(F)F)cc2)n1 | inactive |
| CC(=O)c1c(C)[nH]c(C(=O)CSc2nnc(-c3ccco3)n2Cc2ccccc2)c1C | inactive |
| O=C(O)c1cc(NCc2ccc3c(c2)OCO3)ccc1N1CCOCC1 | inactive |
| CCn1cc(C(=O)O)c(=O)c2cc(Br)ccc21 | inactive |
| O=C(Cn1nc(Cc2cccnc2)c2ccccc2c1=O)NCc1ccc2c(c1)OCO2 | inactive |
| Cc1ccc(S(=O)(=O)c2cn(Cc3ccc(F)cc3)c3cc4c(cc3c2=O)OCO4)cc1 | inactive |
| Cc1cccc(C(=O)O/N=C2\CCSc3ccc(C)cc32)c1 | inactive |
| Cc1cccc(OCC(=O)N(Cc2cccs2)C2CCS(=O)(=O)C2)c1C (centres undefined) | inactive |
| O=c1c2c([nH]c3ccccc13)CCCCC2 | inactive |
| CCCOc1ccc(/C=N/O)cc1 | inactive |

| Structure (SMILES) | outcome |
| --- | --- |
| O=C(C[n+]1cc(-c2ccccc2)n2c1CCCCC2)c1ccc(Cl)cc1 | inactive |
| Clc1ccc(C[n+]2cc(-c3ccc(Cl)cc3)n3c2CCC3)cc1 | inactive |
| Clc1ccc(-c2c[n+](Cc3ccc(Cl)cc3Cl)c3n2CCCCC3)cc1 | inactive |
| C/C(=N/Nc1nc(-c2ccc(Cl)cc2)cs1)c1cccs1 | inactive |
| CCN(CC)CC(=O)Nc1nc(-c2ccc(Cl)cc2)cs1 | inactive |
| CCOC(=O)Cc1ccc(NS(=O)(=O)c2ccc(SC)cc2)cc1 | inactive |
| CCOC(=O)N1CCN(C(=O)c2ccc(NC(=O)c3ccc(C)cc3)cc2)CC1 | inactive |
| O=C(O)C1CCC(N2C(=O)C3CCCCC3C2=O)CC1 (centres undefined) | inactive |
| COC(=O)c1sccc1NC(=O)c1cccnc1 | inactive |
| Cc1ccc(Nc2nnc(C3C(=O)N(C)C4(C)CC3c3cc(Br)ccc3O4)s2)cc1 (centres undefined) | inactive |
| Cc1ccc(S(=O)(=O)c2c(C(=O)c3ccccc3)cnc3cc4c(cc23)OCCO4)cc1 | inactive |
| CC1(C)CC(=O)C2=C(C1)N(Cc1ccccc1)C(=O)C2(O)C(F)(F)F (centres undefined) | inactive |
| CCN1C(=O)/C(=C/N2CC(C)CC(C)C2)SC1=S (centres undefined) | inactive |
| CN(CCO)c1cc(Sc2nc3ccccc3s2)c2nonc2c1[N+](=O)[O-] | inactive |
| Cc1ccsc1/C=N/NC(=O)Cn1cnc2ccccc21 | inactive |
| Cc1cc([N+](=O)[O-])ccc1NC(=O)Cc1ccc(F)cc1 | inactive |
| O=C(CSc1nc2ccccc2s1)Nc1ccc(N2CCOCC2)c(Cl)c1 | inactive |
| O=C(CSc1n[nH]c(=O)[nH]c1=O)N/N=C/c1ccccc1 | inactive |
| Cc1ccccc1-n1c(C)cc(/C=N/Nc2ccc([N+](=O)[O-])cn2)c1C | inactive |
| Cc1ccc([N+](=O)[O-])cc1NC(=S)NC(=O)C(C)(C)C | inactive |
| COc1ccc(NC(=O)c2sccc2SCC#N)cc1 | inactive |
| CC(=S)c1c(C)cc2cc(C)ccn12 | inactive |
| CN(C)c1ccnc(Oc2ccc(F)cc2)c1C#N | inactive |

| Structure (SMILES) | outcome |
| --- | --- |
| CCn1c(SCc2ccc(F)cc2)nnc1C1CCN(S(=O)(=O)c2ccc(OC)cc2)CC1 | inactive |
| Cc1ccc(C(C)C)c(OCC(=O)Nn2c(=O)[nH]c3ccccc3c2=O)c1 | inactive |
| COc1ccc(S(=O)(=O)N2Cc3ccccc3CC2C(=O)N2CCOCC2)cc1OC (centres undefined) | inactive |
| CCNC(=O)NC1(C(=O)Nc2ccc3c(c2)OCCO3)CCCCC1 | inactive |
| CCN(CC)c1ccc(S(=O)(=O)Nc2cc(Cl)ccc2Cl)cc1NC(=S)NC(=O)C1CCCC1 | inactive |
| CCN1CCN(Cc2ccc(C)cc2C)CC1 | inactive |
| Cc1ccc(C2NNC(=O)C2NC(=O)c2ccccc2)cc1 (centres undefined) | inactive |
| Cc1nc(N)sc1Cc1ccc2c(c1)OCO2 | inactive |
| C=CCNc1sc(C(=O)c2ccc(C)cc2)c(N)c1C#N | inactive |
| COC(=O)C(CCSC)NC(=O)c1cccc([N+](=O)[O-])c1 (centres undefined) | inactive |
| NC(=O)c1cnn(Cc2ccc(Cl)cc2)c1N | inactive |
| Cc1nc2c(Cl)cccc2c2c1CC(CBr)O2 (centres undefined) | inactive |
| CC(=O)NC12CC3CC(C1)CC(C(=O)OCC(=O)c1ccc4c(c1)OCCO4)(C3)C2 | inactive |
| O=C1CC(c2ccco2)CC(O)=C1C=Nc1cc(Cl)cc(Cl)c1 (centres undefined) | inactive |
| Cc1cccc(NC(=O)c2cc(N3C(=O)CCC3=O)ccc2Cl)n1 | inactive |
| Cc1oc(CC(C)C)c(CN2CCCC2)c1C(=O)O | inactive |
| Cn1ncc(N=Cc2ccccc2O)c1C(=O)Nc1ccccc1 | inactive |
| O=C(Cc1cccs1)Nc1nc2c(s1)CCCC2 | inactive |
| Cn1cccc1C1NC(=O)c2c(sc3c2CCC(C(C)(C)C)C3)N1 (centres undefined) | inactive |
| Cc1c(NS(=O)(=O)c2ccc(N(C)C3CCCCC3)c([N+](=O)[O-])c2)c(=O)n(-c2ccccc2)n1C | inactive |
| CCCCOc1ccc(NC(=O)Nc2nnc(C)s2)cc1 | inactive |
| COc1cccc2[nH]c3c(N4CCN(Cc5ccc6c(c5)OCO6)CC4)ncnc3c12 | inactive |
| O=C(NCc1cccs1)Nc1cccs1 | inactive |

| Structure (SMILES) | outcome |
| --- | --- |
| O=C1C2CCCN2c2ccc(S(=O)(=O)N3CCOCC3)cc2N1Cc1ccccc1F (centres undefined) | inactive |
| O=C(c1cccc(S(=O)(=O)N2CCOCC2)c1)N1CCCC1 | inactive |
| Cc1ccc(/C=C/C(=O)c2ccccc(=O)c2O)cc1C | inactive |
| O=C(CSc1nncs1)Nc1ccc2c(c1)OCCO2 | inactive |
| Cc1cccc(C)c1Nc1nnc(SCC(=O)Nc2sccc2C#N)s1 | inactive |
| COc1ccccc1N1CCN(C/C(O)=C(\C#N)c2nc(-c3ccccc3)cs2)CC1 | inactive |
| COc1ccc(CN2CCOCC2)cc1Br | inactive |
| Cc1sc(NC(=O)c2ccco2)c(CN2CCN(c3ccc(F)cc3)CC2)c1C | inactive |
| O=C(CCN1CCN(c2ccc(F)cc2)CC1)Nc1ccccc1F | inactive |
| COc1ccc(C(=O)Oc2c(CN3CCOCC3)cc(Cl)c3cccnc23)cc1 | inactive |
| CNc1ncc(Cc2ccccc2)s1 | inactive |
| COC(=O)c1[nH]c2ccc(C)cc2c1NC(=O)Nc1ccc(OC)cc1 | inactive |
| CC(=O)Nc1ccc(S(=O)(=O)N2CCC(n3cnc4cc(F)ccc43)CC2)cc1 | inactive |
| CC(=O)c1c(C)n([O-])c2ccccc2[n+]1=O | inactive |
| O=C(CSc1nc2[nH]ncc2c(=O)[nH]1)N1CCCCC1 | inactive |
| Cc1ccc2nc(C(F)OC(F)(F)F)[nH]c2c1 (centres undefined) | inactive |
| Nc1cccc(-c2nc3ccc(N)cc3s2)c1 | inactive |
| O=[N+]([O-])/C=C/c1cc2ccccc2[nH]1 | inactive |
| CCN(CC)CCN(Cc1cc2cc3c(cc2[nH]c1=O)OCCO3)C(=O)NC1CCCCC1 | inactive |
| c1ccc(Oc2cc(-c3ccccc3)ncn2)cc1 | inactive |
| COc1ccc(CN2C(=O)Cc3c2nc(N)c2c(N)nc(N4CCCCC4)c(C#N)c32)cc1 | inactive |
| C=COC(=O)CSc1snc(SCC(=O)OC)c1C#N | inactive |
